The structures appear in SMILES notation. The panel holds about 79,000 compounds, 15% with a hit somewhere; the sample as a whole holds those more often. Active and inactive are the calls of the source. No stated cut-off is given here; in the data, active means growth inhibition above about 70%; inactive means the rest. Where a SMILES comes first, the peptide text is derived from it. [ ]: non-standard residue; d: D form. The star is where a group is joined. ONb = O=[N+]([O-])c1ccc(CO*)cc1; AllylGly = C=CC[CH](N)C(=O)O; Boc = CC(C)(C)OC(=O)*

The nature of this assay: NCI Yeast Anticancer Drug Screen. Data for the mlh1 rad18 strain (AID 175). Particulars: S. cerevisiae mlh1 rad18 strain growth inhibition; at 50.0 µM; hits give high values. In a few lines: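 Vehicle-treated cultures served as the reference for growth inhibition in a yeast strain carrying DNA damage repair alterations exposed to each compound.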
Take `Cc1cccc2c(N=[N+]=[N-])cc(C(F)(F)F)nc12`: the growth inhibition is -1.4% (inactive).
The figure for `COC(C)C(NC(=O)C1CCCN1C)C1OC(SCCOC(=O)c2ccccc2O)C(O)C(O)C1O` (stereo not given) is 31.6% (inactive); for `CC1(C)N(/N=C/c2ccccc2)C(c2ccccc2)C(c2ccccc2)N1/N=C/c1ccccc1` (stereo not given) it is 9.75% (inactive).
The figure for `CC(C)CSC(SCC(C)C)C(O)C(O)C(O)CO` (stereo not given) is 6% (inactive); for `N#CC1=C(N)CCC(C#N)(c2ccccc2)C1` (stereo not given) it is 8.2% (inactive).
Take `O=C1C(=C(c2ccccc2)N2CCCCC2)C(=O)c2ccccc21`: the growth inhibition is 3.2% (inactive).
The figure for `CCCCCCCCCCCCCCCCCCOc1c(Cl)c(Cl)c(Cl)c(Cl)c1Cl` is -8.1% (inactive); for `O=C1c2c(O)cccc2C(C(=O)CCCC(=O)C2c3cccc(O)c3C(=O)c3c(O)cccc32)c2cccc(O)c21` it is -0.85% (inactive).
The figure for `NNC(=O)C(=O)N/N=C(/CC1(O)C(=O)Nc2ccccc21)c1ccc(Cl)cc1Cl` (stereo not given) is -1.95% (inactive); for `O=C(O)c1cccc([N+](=O)[O-])c1Nc1cccc(C(F)(F)F)c1` it is 0.25% (inactive).
Regarding `C[N+](C)(C)c1cc(Br)c(O)c(Br)c1`, the growth inhibition was 33% (inactive).
For `COC(=O)c1cc(C(=O)OC)c(C(=O)OC)cc1C(=O)OC` the value was 22.1% (inactive); for `CCc1ccccc1NC(=O)C1=C(C)NC(C)=C(C(=O)Nc2ccccc2CC)C1c1cccc([N+](=O)[O-])c1`, 20.5% (inactive).
The figure for `CCCCOC(=O)NC(=O)c1cn(CCCOC(=O)CCCCCCCCC(=O)OCCCn2cc(C(=O)NC(=O)OCCCC)c(=O)n(C)c2=O)c(=O)n(C)c1=O` is -5.55% (inactive).
As for `CCC(Nc1nncs1)Nc1nncs1`, the growth inhibition is -3% (inactive).
The figure for `C=C(Cl)C(=O)O` is -7.55% (inactive).
For `CC1CCCC(C)C1CO` (stereo not given) the value was 15.8% (inactive); for `CC(=O)OCc1cc(=O)n2c([nH]c3ccccc32)c1C#N`, -2.6% (inactive); for `Cc1ccnc(NCc2ccccn2)c1`, -1.5% (inactive).
For `Cc1ccc(S(=O)(=O)N=Nc2c(O)[nH]c3c(Cl)cc(Cl)cc23)cc1` the value was 23.2% (inactive); for `COc1ccc(/C=C/C2=CC(=O)CC(c3ccc(OC)c(OC)c3)C2)cc1OC` (stereo not given), 9.35% (inactive).
As for `O=Cc1ccc(-c2cccc([N+](=O)[O-])c2)s1`, the growth inhibition is 1.85% (inactive).
For `COCC(N=CN1CCCc2ccccc2[C@@H]1CCCCl)C(C)(C)C` (stereo not given in full) the value was 13.1% (inactive); for `Cc1ccc2[nH]c(=O)cc(C)c2c1`, 30.8% (inactive); for `COc1ccc(-c2nnc(CCCCCCCCc3nnc(-c4ccc(OC)cc4)n3N)n2N)cc1`, -1% (inactive).
Take `CCCCC1CCC2CCCCC2C1` (stereo not given): the growth inhibition is 8% (inactive).
On to `COc1cc(/C=C2\CCC(CN(C)C)C2=O)ccc1OC(=O)c1ccccc1` (stereo not given), for which the growth inhibition is 89.7% (active).
On to `CCOC(=O)/C(C#N)=C/Nc1[nH]c(=O)c(C#N)c(-c2ccc(Cl)cc2)c1SC`, for which the growth inhibition was 16.8% (inactive).
As for `CC(=O)C1=CN(Cc2ccccc2)C(O)CC1C(N)=O` (stereo not given), the growth inhibition is 1.3% (inactive).
The figure for `CCN(CC)CCNc1ccc(C)c2sc3ccc(N)cc3c(=O)c12` is 19.8% (inactive); for `CN(C)c1nc(=O)c2c(ccc3ccccc32)o1` it is -3.7% (inactive); for `CCCCCC(Nc1nncs1)Nc1nncs1` it is 12.6% (inactive).
For `Cc1cc(=O)n(-c2ccc(-c3ccc(-n4c(C)c(C(=O)O)c(C)cc4=O)cc3)cc2)c(C)c1C(=O)O` the value was 27.6% (inactive); for `CC[N+](CC)(CC)CCCC[P+](CC)(CC)CC`, 13.7% (inactive).
The figure for `COc1ccc(-n2c(N)c(C#N)c(C#N)c2-c2cccc([N+](=O)[O-])c2)cc1` is -48.5% (inactive); for `Nc1ccc2cn[nH]c2c1` it is -2% (inactive); for `C=CCC(NC(=O)OC(C)(C)C)C(=O)NC(CCC(=O)OCc1ccc([N+](=O)[O-])cc1)C(N)=O` (stereo not given) (Boc-[AllylGly]-Glu(ONb)-NH2; configuration not given here) it is -9.2% (inactive).
`CC1(n2[nH]c(=O)n(-c3ccccc3)c2=O)Cn2c(=O)n(-c3ccccc3)c(=O)n2-c2ccccc21` (stereo not given): the growth inhibition was 9.1% (inactive).
The figure for `COC1OC(=O)c2ccccc21` (stereo not given) is 12.8% (inactive); for `CCN(CC)CCN(Cc1ccccc1)C(=S)NC(=O)c1ccccc1` it is -19.5% (inactive).

Source of the values: PubChem BioAssay (NCI).
